Residue numbers refer to the chain shown, from its start. In all, about 24,000 sequences were measured (“enrichment r”: median about 0.99, highest 2% from about 3.7 on). The sample as a whole holds a higher share of the highest values than the screen did.
T1: UNK ZnF1-3 (human, UniProt Q9C0B0 31-174)
T1 sequence: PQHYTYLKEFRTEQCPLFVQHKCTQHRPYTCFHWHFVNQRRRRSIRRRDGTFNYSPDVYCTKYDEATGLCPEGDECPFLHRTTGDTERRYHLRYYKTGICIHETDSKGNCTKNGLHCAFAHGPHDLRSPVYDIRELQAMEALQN

B1: chr1:241675328:241675329:-_ENSG00000091483_ENST00000366560|hu_mus|FALSE|FALSE (ssRNA)
RNA: GGGAGUUCUACAGUCCGACGAUCGCUUUUGUUAACAUGAUCAUUGGGGUGCACAGGCUUCUUGCUGCCAAGUUCACCUCCUAACAUUUCAAUUGCUCUGUUGCUAAUGACUUCAUUUACAUUCAUGUUUGUCUGGGUUCCUGACAACAGAGGAUUGAGCAUCA
B2: chr17:45747064:45747065:+_ENSG00000108424_ENST00000290158|hu_hu|hu_hu_hu_mus_True|38_108 (ssRNA)
RNA: GGGAGUUCUACAGUCCGACGAUCGCCUACAGUCCAUGCUGUUGUGUCUCGAACAACUACACUGGGGUCUUUCAUUAGUUCUAUUAGGGUGGGCAUAGCCUGUAUAACUAAUGGUUUCAGUUGAUUAGGCUCUGGUCCUUCCAACAACAGAGGAUUGAGCAUCA
B3: chr18:10010020:10010021:-_ENSMUSG00000047879_ENSMUST00000092096|mus_hu|FALSE|FALSE (ssRNA)
RNA: GGGAGUUCUACAGUCCGACGAUCCUCGGCAAACUGUGGGAAAGCCAUGUGCAAAAACUGCAGUAGAAUAAUAGGUGGAAUACUGGAAGAAGUUUUAUCCAUGGAAUCAAACAAAUCUCUAAGGGCUGCAGUAAUAUACUGCGCCAACAGAGGAUUGAGCAUCA
B4: chr7:149068622:149068623:-_ENSMUSG00000025139_ENSMUST00000001950|mus_hu|mus_mus_mus_hu_False|68_98 (ssRNA)
RNA: GGGAGUUCUACAGUCCGACGAUCGUGAGGCCUCUGAGUGAGGUUCCUGGUCUGUCCUGGGUUAGAGCUGCUGGUAACACGGAACAUACCAUCUAGAACGUUCCAGUCCCGCCUGACACCUUCAUUCCCAAUGGAGAAGAAAUCCAACAGAGGAUUGAGCAUCA
B5: chr7:141445308:141445309:+_ENSG00000106028_ENST00000265304|hu_hu|hu_hu_hu_mus_False|48_68 (ssRNA)
RNA: GGGAGUUCUACAGUCCGACGAUCUAUGAUUGUUGUUGCUUGCCGCCUCACAUUGUUUUUAUCCAUGUAUUCACCAUAGUCCACUUUCCCUUCCAAAAAUAUACGAGCCCCCUUUUUCACAUACUGAUAUGCCACAUCUCUGAGCAACAGAGGAUUGAGCAUCA
B6: 120768192_120770490_416_CDS_ENSMUSG00000043207_ENSMUST00000058754|mouse|control|control (ssRNA)
RNA: GGGAGUUCUACAGUCCGACGAUCGCUGAAGGUACUUUUAUCCAGUUGAUACAAUCGAGAUUUCUCAAACGUGUCCGAAUCCAUGAUCUGUUCUAACUCUGCUGGUACGCGAGUCGUCGUUUUGUAUAUCCUUCUCUGCCGCUGCAACAGAGGAUUGAGCAUCA
B7: chr20:57570089:57570090:+_ENSG00000101158_ENST00000344018|hu_mus|FALSE|FALSE (ssRNA)
RNA: GGGAGUUCUACAGUCCGACGAUCACUCCCACACACACACAUACAACUCAACAUUACUCUUGGAAACUUAAAGUAACUGACCAUCUGGGUCAUAGGAAGGAAACUUACAUAAACCCUUCAUGAAGUGUCCCAGCUGCUAGAUUCCAACAGAGGAUUGAGCAUCA
B8: chr1:60041781:60041782:+_ENSMUSG00000041040_ENSMUST00000036540|mus_hu|mus_mus_mus_hu_False|18_88 (ssRNA)
RNA: GGGAGUUCUACAGUCCGACGAUCAAGUUUACAAUAGUAAAGUAAAUCAAAUUUAGUCAAAUUUUCUUUUAUUUUCCUUCACAAAAGAAAAUCUUUAUAACCCAGUCCUAGUCUUGGCAGAGAAAGCAGCUAUAAAUUCUGACUCAACAGAGGAUUGAGCAUCA
B9: chr15:76909541:76909542:-_ENSMUSG00000033565_ENSMUST00000166610|perfect_dup|FALSE|FALSE (ssRNA)
RNA: GGGAGUUCUACAGUCCGACGAUCAACAUGAUCAAUAAUUUAUACACAUGGAGAGUAAUACAAAAAAAUAAGGAAUAAAAGCUAAAGAUCUAACUACUCCGACCUUCACAAUUCCAGCUACUUGAUAAUAAUAGGAGUAACCCACAACAGAGGAUUGAGCAUCA
B10: chr1:163117127:163117128:-_ENSG00000143248_ENST00000313961|hu_mus|hu_hu_hu_mus_False|48_78 (ssRNA)
RNA: GGGAGUUCUACAGUCCGACGAUCUGCUACAAAGGAUGUAACUCAACUCACAGGGCAUGAUUUCAUAGCCUGACCAGAUGACUACUUGAUUAACUCCUUAUAAAAUUCAGAGCGCACAAAGCGGGGCAGAGAAUCCUUCUCCAUCAACAGAGGAUUGAGCAUCA
B11: chr1:163117127:163117128:-_ENSG00000143248_ENST00000313961|hu_mus|hu_hu_hu_mus_False|18_78 (ssRNA)
RNA: B10 RNA with A92G, G123A
B12: chr15:76909541:76909542:-_ENSMUSG00000033565_ENSMUST00000166610|perfect_dup|motif|central (ssRNA)
RNA: B9 RNA with U82G, A83G
B13: 168352429_168352549_4431_CDS_ENSG00000130396_ENST00000400822|human|control|control (ssRNA)
RNA: GGGAGUUCUACAGUCCGACGAUCAAUGUACUGCAAGUCUCUGCGCUCGAUCGUGCGGGGCUGCUGCUGAGGCUGCAGCUCCCGAAUGACUGUUUCCUGUGGCCGCUGGAGUGUGGAAGGCUUUUCGGGCUUCAUCUGCUGUGCCAACAGAGGAUUGAGCAUCA
B14: chr2:201681052:201681053:+_ENSG00000082153_ENST00000409600|hu_hu|FALSE|FALSE (ssRNA)
RNA: GGGAGUUCUACAGUCCGACGAUCUUUUACUUCAUCUUCAAAACCUUUCUCCAGGUAUUUGUAGCGCCUGAUUAACUUGUUAAAAACCUGAGCAAAUGCUUGCAUGGUCUCUAGAUCUUCUUGGGCUGCAAACACGCAGACAUCCAACAGAGGAUUGAGCAUCA
B15: 5253780_5253900_1103_CDS_ENSG00000029725_ENST00000262477|human|control|control (ssRNA)
RNA: GGGAGUUCUACAGUCCGACGAUCAACUUGUCGGAGCUGUUCUGAAGUUAGCACAAUCUCCAUUCGCUGCAUGUCUCUCAUCAGUAAACGCUGAGAUUCCAGAAACUGGUCAUUGGCCUUCUGCCACGUAUGUUUUAACUGGUUCAACAGAGGAUUGAGCAUCA
B16: chr22:32879901:32879902:+_ENSG00000100225_ENST00000397426|hu_mus|hu_hu_hu_mus_False|48_98 (ssRNA)
RNA: GGGAGUUCUACAGUCCGACGAUCCUCUUCCAUACUCGCAUUAUCUUGAAUUGACUCAGCUUCAACAUUUUGACUAGGCCCUUCCAUACUGUCGUCAGUCCAGGCAUCAAAUGGGGUGGCCUGUCCUUGGGAUGAAUCAGUCCCCAACAGAGGAUUGAGCAUCA
B17: chr17:56552419:56552420:-_ENSMUSG00000013236_ENSMUST00000086828|mus_mus|mus_mus_mus_hu_False|58_78 (ssRNA)
RNA: GGGAGUUCUACAGUCCGACGAUCAAAAAAUACACUAUUUAAAAAAAAUGAAAUGUCAGAAAAAGAAGUUACACUGACACUAUUAAAAGAAAGCUGGAUUCUGGUCCCAGCCCAGUGUCCCCAGGCUGCAGAGCGGGGAGGAGCCAACAGAGGAUUGAGCAUCA
B18: chr17:56552419:56552420:-_ENSMUSG00000013236_ENSMUST00000086828|mus_mus|mus_mus_mus_hu_False|1_78 (ssRNA)
RNA: B17 RNA with C77G, C79G, A81U, A138C, G139A, C143G
B19: chr17:56552419:56552420:-_ENSMUSG00000013236_ENSMUST00000086828|mus_mus|mus_mus_mus_hu_False|78_88 (ssRNA)
RNA: B17 RNA with U48A, G49A, A50G, U53A, G54A, U55A, C56A, C77G, C79G, A81U
B20: chr17:56552419:56552420:-_ENSMUSG00000013236_ENSMUST00000086828|mus_mus|mus_mus_mus_hu_False|78_98 (ssRNA)
RNA: B17 RNA with U38A, U39A, C77G, C79G, A81U
B21: 86747786_86748123_1683_CDS_ENSMUSG00000035671_ENSMUST00000039480|mouse|control|control (ssRNA)
RNA: GGGAGUUCUACAGUCCGACGAUCGUGCUGGUAGGCCAGCUUUCGCUUCUCUGGGGCUGAGUCUGGGAAAAGAGAGUGAGGCUCCUCCUCCAGGCGACAGGCCUCCAGCAGUGCCCUGCAGAGGCAGCCAAUGGGAUCCAGGGGCAACAGAGGAUUGAGCAUCA
B22: chr11:77336104:77336105:-_ENSG00000074201_ENST00000525064|hu_mus|hu_hu_hu_mus_False|68_98 (ssRNA)
RNA: GGGAGUUCUACAGUCCGACGAUCCUCACACAUUGCUGUGAACAUUGCCUCCAAUGCUGACUUAUCACUAGGCACAAAUCGAAAUUCAGAAAUGGGUUCAACAUCAUCAUUGUCUUCCUCAUCUUCAUCAGAGAGAGGUUCUUUCAACAGAGGAUUGAGCAUCA

Target: T1, UNK ZnF1-3
Assay: nsRBNS (natural sequence RNA bind-n-seq); RBNS binding buffer (assumed for nsRBNS): 25 mM Tris pH 7.5, 150 mM KCl, 3 mM MgCl2, 0.01% Triton X-100, 500 ug/ml BSA, 20 U/ml SUPERase-In, 4 C; UNK is unkempt and MSI1 is Musashi-1; names of the RNAs are library labels; protein concentration not given here; high values mean tight binding

Binder | binding signal [enrichment R]
B1 | 0.274
B2 | 0.577
B3 | 1.59
B4 | 0.742
B5 | 0.799
B6 | 0.656
B7 | 1.41
B8 | 0.9
B9 | 6.42
B10 | 1.08
B11 | 0.919
B12 | 8.91
B13 | 0.667
B14 | 0.452
B15 | 0.594
B16 | 0.919
B17 | 8.52
B18 | 3.68
B19 | 12.6
B20 | 8.48
B21 | 0.778
B22 | 0.885

Source: PMC12136788
